According to paper PMC12136788:
Over roughly 24,000 sequences, “enrichment r” has its median near 0.99; the highest 2% begin near 3.7. Only a sample is shown.

T1: UNK ZnF1-3 (human, UniProt Q9C0B0 31-174)
T1 sequence: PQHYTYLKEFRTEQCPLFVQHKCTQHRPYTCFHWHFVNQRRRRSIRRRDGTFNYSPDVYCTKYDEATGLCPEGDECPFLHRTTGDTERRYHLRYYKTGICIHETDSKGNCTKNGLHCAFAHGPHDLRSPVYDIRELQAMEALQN

B1: 12329608_12331292_3055_3pUTR_ENSMUSG00000032625_ENSMUST00000046121|mouse|control|control (ssRNA)
RNA: GGGAGUUCUACAGUCCGACGAUCGAGGGUACAAAUGAGAGUUUUUACAUUUUUCCUUCUUUUUACUUUUCCCAACAAUAGCACGCUUUCUGGUCCUAACUGCACCGCAGUCUCCGUUGCAUGAAGAAAACUUGGACCAGCUGGCAACAGAGGAUUGAGCAUCA
B2: chr7:28421298:28421299:+_ENSMUSG00000004056_ENSMUST00000051356|mus_hu|FALSE|FALSE (ssRNA)
RNA: GGGAGUUCUACAGUCCGACGAUCCAUCAUCUCGUACAUGACCACACCCAGCCCCCACCAGUCCACGGCCCGGCCAUAGUCAUUGUCCUCCAGCACCUCAGGCGCCAGGUACUCCGGGGUCCCACAGAAGGUUUUCAUGGUGGCCAACAGAGGAUUGAGCAUCA
B3: chr7:151048522:151048523:+_ENSG00000013374_ENST00000566856|hu_mus|hu_hu_hu_mus_True|48_108 (ssRNA)
RNA: GGGAGUUCUACAGUCCGACGAUCCUGCUUCUUAUUUAUUACGAUCUUGAUGUAAUUUUCUUGAAAUCCGAAAGUUUCAGCUAUUUGGGACCUCAGUUCUCUACCAGUGACAUGCAAGCGGGUCUCCAACAAGCUUUUCUUAUCCAACAGAGGAUUGAGCAUCA
B4: chr7:52357369:52357370:-_ENSMUSG00000003420_ENSMUST00000003512|mus_hu|FALSE|FALSE (ssRNA)
RNA: GGGAGUUCUACAGUCCGACGAUCGUGCUCCCGCAGGCGGUGCGGGCAGGAGAAUAGCAGGAAGGUGAGCUCCUUGUUGGCCGCCUUGUCCUGCUGCUGCCACCGCUGACUGAUAGCCAGGGCCUCGGGCCAGUCCCCACCCCACAACAGAGGAUUGAGCAUCA
B5: chr5:132440482:132440483:+_ENSG00000170606_ENST00000304858|hu_hu|FALSE|FALSE (ssRNA)
RNA: GGGAGUUCUACAGUCCGACGAUCUUAAAGCAUAAUUAGAGCUCCUGCCAUGUAAGUCAUAAUGAAAAGUCUGCUGGAUAGCUAGAGCUGUAGCUAUAGCUCAACUUUCCAAAACAAACUUAUUCUUGUAGACACAUGGUUAAACAACAGAGGAUUGAGCAUCA
B6: chr8:101271117:101271118:-_ENSG00000034677_ENST00000519449|hu_mus|motif|central (ssRNA)
RNA: GGGAGUUCUACAGUCCGACGAUCGCAAUCACUGGAGCCGUGACUACAGGACGUUCUCAUGCUUUCUAAGUCUGAGCAGCGGAAUUCAGAAAAAUGACUGGAGUGGGAAUCUGCUACAGACGGCAUGCUGUCACUGAGGGAUGGCAACAGAGGAUUGAGCAUCA
B7: 46683936_46684056_841_CDS_ENSMUSG00000033319_ENSMUST00000036226|mouse|control|control (ssRNA)
RNA: GGGAGUUCUACAGUCCGACGAUCUCGAAGAGGAGUUGAGUUGGUUAAAGUCGUGUUGUUGACAGAUGCUCCGUGAUUUAACAAAGACUGGACAACCUUCAGAUGUCCUGCUGCAGAAGCGGCCCAUAAAGGGGGGGCCCCCUCCAACAGAGGAUUGAGCAUCA
B8: chr22:36164377:36164378:-_ENSG00000100320_ENST00000405409|hu_mus|FALSE|FALSE (ssRNA)
RNA: GGGAGUUCUACAGUCCGACGAUCACGGCCCUCUACCACGGUGCCGUGCAAUUUCUCCCUGGCCCUGUCUGCAUCAGCACUAUUCUCGAAAGUUACGAACCCGAAUCCCUUGGAGCCGCGCUCAUUAAAGAUUAUUUCCACAUCCAACAGAGGAUUGAGCAUCA
B9: chr17:3572670:3572671:+_ENSG00000127774_ENST00000248378|hu_hu|FALSE|FALSE (ssRNA)
RNA: GGGAGUUCUACAGUCCGACGAUCGUAGGUGAAGAGGCCCCCGAUGAGGCCUCCUGUAAAGAGAGGUCUCCGUGAUUUGAAAUAUUUGUUCCACCUCCUUCCCGCCUUGAGAAUGAGGAGCAGGGAGAGCAGGACGGAGGCGAGCAACAGAGGAUUGAGCAUCA
B10: chr2:47387770:47387771:-_ENSG00000143933_ENST00000272298|hu_mus|hu_hu_hu_mus_True|1_38 (ssRNA)
RNA: GGGAGUUCUACAGUCCGACGAUCAAGGUUUAAGGACAAUGACAGUAAGAUAAGGGAAGAAAACAUGGAGGAAUGAAGUCCUAAUUACUAUACAUGCAUAUUUUUUUACAGUAGGGGGGGGGAACCUUUUACAGAUAUUACAAACAACAGAGGAUUGAGCAUCA
B11: chr9:35286173:35286174:+_ENSMUSG00000038119_ENSMUST00000042842|mus_mus|FALSE|FALSE (ssRNA)
RNA: GGGAGUUCUACAGUCCGACGAUCAGUAUUAUUGUUACUUGAUGGAACAUACGUCCAUUUCAGCAUGAUCUGAGUGUCGCUAACAGCCUCUGUGUAUGCGAUGUGAGGUCCAGUUAUUGGGCGAUUGGAAAAACGAUUUGGGAACAACAGAGGAUUGAGCAUCA
B12: chrX:98862621:98862622:+_ENSMUSG00000034160_ENSMUST00000044475|mus_hu|mus_mus_mus_hu_False|58_88 (ssRNA)
RNA: GGGAGUUCUACAGUCCGACGAUCCUGCAUCUCCUUUAGAGUGUUUCCCAUAUUGGAGUAGGCAUCAGCAAAGGUAGGACUAAUUCGAAUAGCCUCCUUAUAAUGCAUCAGAGCUUCCUGCAGUUUUCCCUGCUGCUGCAGUACCAACAGAGGAUUGAGCAUCA
B13: chr2:32089778:32089779:+_ENSMUSG00000039262_ENSMUST00000036691|mus_hu|FALSE|FALSE (ssRNA)
RNA: GGGAGUUCUACAGUCCGACGAUCUAAACAAGCUGCACAUUACACCUCUAGCCAUCGUCUGCCCUUUCAAAUAUCUGGUCUACAUGGAAAGACAAAGAGGAAAGGCCAAAACAUAAACAAAAGGAAACAAAAACAAAACACAACCAACAGAGGAUUGAGCAUCA
B14: chr5:28742860:28742861:+_ENSMUSG00000048271_ENSMUST00000114884|mus_mus|FALSE|FALSE (ssRNA)
RNA: GGGAGUUCUACAGUCCGACGAUCAGAAUCUCUUGAAAAAGAAAAGGUGAGAUUUCCUCCUCAAGAAGAGUAUCAAUAUAAUAAGGAUUUAACAAAUGUGGCCAAGCCAAGGGCAGCAUAAGGUUAUGUUCAGGUAAGCAGCUGCAACAGAGGAUUGAGCAUCA

target: T1, UNK ZnF1-3; assay: nsRBNS (natural sequence RNA bind-n-seq); RBNS binding buffer (assumed for nsRBNS): 25 mM Tris pH 7.5, 150 mM KCl, 3 mM MgCl2, 0.01% Triton X-100, 500 ug/ml BSA, 20 U/ml SUPERase-In, 4 C; UNK is unkempt and MSI1 is Musashi-1; names of the RNAs are library labels; protein concentration not given here; high values mean tight binding

In order of falling binding signal:
1. B13  2.59 enrichment R
2. B10  2.41 enrichment R
3. B2  1.8 enrichment R
4. B14  1.72 enrichment R
5. B6  1.45 enrichment R
6. B7  1.3 enrichment R
7. B8  1.19 enrichment R
8. B9  1.1 enrichment R
9. B11  0.899 enrichment R
10. B12  0.89 enrichment R
11. B4  0.754 enrichment R
12. B3  0.712 enrichment R
13. B5  0.424 enrichment R
14. B1  0.4 enrichment R
